Assay results: PubChem BioAssay AID463212 (Sanford-Burnham Center for Chemical Genomics, 2010)
About 4,400 (1.3%) of roughly 330,000 compounds were called active. This excerpt belongs to a sample that is enriched for actives. Unmarked numbers belong to inactive results.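 Rule for the calls: active = growth inhibition of the mutant yeast at or above 50%; inactive = the rest.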

Assay: growth inhibition of tim23-1 ts yeast – luminescence, uHTS, primary screen (AID 463212);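 note: temperature-sensitive mutant grown at 25 °C; plate controls were DMSO-treated mutant yeast for no effect and medium wells lacking yeast for full effect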
Conditions: S. cerevisiae tim23-1 growth, BacTiter-Glo luminescence, 24 h; at 20 µM; active compounds read high
Compound `Cc1cc(C(=O)COc2ccccc2[N+](=O)[O-])c(C)n1-c1cccc(S(=O)(=O)N2CCOCC2)c1` has an inhibition of 7.4%. With `COc1ccc(NC(=O)C2=C(C)NC(=O)NC2c2ccccc2[N+](=O)[O-])cc1` (stereo not drawn) the inhibition was 1.02%. In the case of `CCOc1ccccc1/C=c1\sc2nc(-c3ccco3)nn2c1=O`, the inhibition is reported as 52.2% (active). In the case of `O=[N+]([O-])c1ccc(N=Cc2c(O)ccc3ccccc23)cc1`, the inhibition is reported as 55.5% (active). Work on `O=C(Nc1nonc1-c1ccc(Cl)cc1)c1ccco1` yielded an inhibition of 29.1%. In the case of `O=C(c1cc(-c2ccc(O)cc2)on1)N1CCCc2ccccc21`, the inhibition is reported as 54.2% (active). In the case of `N#C/C(=C\c1ccccc1C(F)(F)F)C(=O)Nc1ccccc1F`, the inhibition is reported as 71.2% (active). For `CCCCCCc1cc2cc(-c3nnc(-c4ccccc4)o3)c(=O)oc2cc1O`, the inhibition was 7.67%. For `CC(=O)Nc1ccc(N2C(=O)CC(Sc3nccc(C)n3)C2=O)cc1` (stereo not drawn), the inhibition was 10.2%. Compound `Cc1cc(C)nc(NC2=NCC(=O)N2c2ccc(Cl)cc2)n1` has an inhibition of -5.7%. Compound `CC(=O)Nc1cccc(Nc2nc(-c3cccs3)nc3ccccc23)c1` has an inhibition of 39.4%. In the case of `Cc1ccc(-c2ccc(/C=N/NC(=O)CN3CCOCC3)o2)cc1[N+](=O)[O-]`, the inhibition is reported as 55.9% (active). With `O=C(Nc1nnc(C2CC2)s1)C1=NN(C2CCS(=O)(=O)C2)C(=O)CC1` (stereo not drawn) the inhibition was 9.54%. In the case of `COc1ccc(C(=O)NCC(=O)N/N=C/c2ccc([N+](=O)[O-])o2)cc1OC`, the inhibition is reported as 87.3% (active). Work on `COC(=O)NNC1=CC(=O)CC(C)(C)C1` yielded an inhibition of -3.94%. In the case of `O=[N+]([O-])c1ccccc1S(=O)(=O)Nc1cccc2cccnc12`, the inhibition is reported as 57.4% (active). For `CC(C)Cn1c(N)c(C(=O)NCc2cccs2)c2nc3ccccc3nc21`, the inhibition was 59.9% (active). For `O=C(N/N=C/c1cccnc1)c1ccc(NC(=O)c2ccc(F)cc2)cc1`, the inhibition was 4.04%. In the case of `CCCCC(CC)CNC(=O)CCCCn1c(=O)[nH]c2ccsc2c1=O` (stereo not drawn), the inhibition is reported as -5.06%. `COc1ccc(-c2cn[nH]c2-c2ccc(OC)cc2)cc1` showed an inhibition of 47.7%. With `CCc1nnc(NS(=O)(=O)c2ccc(NC(=S)NC(=O)/C=C/c3cccs3)cc2)s1` the inhibition was 96.1% (active). Compound `O=C(c1cnn2ccccc12)N1CCc2ccccc21` has an inhibition of 5.86%. For `COc1ccc(NC(C)=O)cc1NC(=O)CN1CCN(C2c3ccccc3-c3ccccc32)CC1`, the inhibition was 26.8%. With `Cc1csc(NC(=S)Nc2cccc(Cl)c2)n1` the inhibition was 48.7%. For `COC(=O)c1cn(C)c2ccc(S(=O)(=O)N3CC(C)CC(C)C3)cc2c1=O` (stereo not drawn), the inhibition was 17.1%. With `CCCc1[nH]nc2c1C(c1ccc(OC(=O)c3ccco3)cc1)C(C#N)=C(N)O2` (stereo not drawn) the inhibition was -11.4%. Work on `COC(=O)CNC(=O)c1cc(-c2ccncc2)nc2ccccc12` yielded an inhibition of 10.9%. `Clc1ccc(Cc2nnc(-c3cccs3)o2)cc1` gave an inhibition of 15%. For `COc1ccc(-c2cc(C)nc3nc(N)nn23)cc1`, the inhibition was 8.84%. In the case of `CCN=c1sc(C(=O)Nc2ccccc2)c(C)n1CC`, the inhibition is reported as -9.39%. With `CN(C)/N=C/c1cn(-c2ccccc2)nc1-c1cccnc1` the inhibition was 50.3% (active). Compound `COc1ccc([N+](=O)[O-])cc1-c1nc2ccccc2nc1-c1ccccc1` has an inhibition of 36.6%. Work on `O=c1ccc2cc(S(=O)(=O)Nc3ccccc3F)ccc2o1` yielded an inhibition of 17.6%. `O=C(COC(=O)c1ccc(Cl)nc1)NCc1ccc2c(c1)OCO2` showed an inhibition of 6.05%. For `Cc1ccc(S(=O)(=O)c2c[nH]c3ccc(C)cc3c2=O)cc1`, the inhibition was -5.69%. For `CCOc1ccc(N/C(N)=N/c2nc(C)c(C)c(=O)[nH]2)cc1`, the inhibition was 12.2%. `O=C1NC(Cc2ccc(O)cc2)c2nc3ccc(Cl)cc3c(=O)n2-c2ccccc21` (stereo not drawn) showed an inhibition of 15%. For `CC(C)(C)Nc1nc(-c2ccccn2)nc2ccccc12`, the inhibition was -51.4%. In the case of `CCOc1ccc(C(c2c(C)[nH][nH]c2=O)c2c(C)[nH][nH]c2=O)cc1OCC`, the inhibition is reported as 54.5% (active). With `O=C1c2ccccc2S(=O)(=O)N1CC(O)Cn1c2ccccc2c2ccccc21` (stereo not drawn) the inhibition was 84.5% (active). For `O=C(Nc1ccc(Br)cn1)c1ccc([N+](=O)[O-])o1`, the inhibition was 43.4%. With `COc1ccccc1C(C)NC(=O)Cc1ccsc1` (stereo not drawn) the inhibition was -5.87%. `COc1ccc2ccccc2c1CNc1nnnn1C` showed an inhibition of -0.932%. `Cc1c(S(=O)(=O)NC(C)c2ccccc2)c(=O)n(C)c(=O)n1C` (stereo not drawn) showed an inhibition of 0.038%. `COc1ccc(CCNC(=O)CCCCCNC(=O)N2CCn3c2nc2ccccc23)cc1OC` showed an inhibition of 15%. In the case of `CC1(c2ccccc2)CC(C)(C)N(C(=O)c2cc([N+](=O)[O-])cc([N+](=O)[O-])c2)c2ccccc21` (stereo not drawn), the inhibition is reported as 4.81%. `Cc1cccc(-c2nc3ccccc3c(=O)n2NC(=O)Cc2ccc(Cl)cc2)c1` gave an inhibition of 23.4%. Compound `C#CCOc1ccc(/C=C2/C(=O)ON=C2C)cc1OCC` has an inhibition of 28.2%. For `COc1ccc(CNC(=O)c2cc(=O)c3c(C)cc(C)cc3o2)cc1`, the inhibition was 28.5%. `Cc1ccc(C(=O)O/N=C(\N)c2ccccn2)cc1Cl` gave an inhibition of 6.93%. `CCOC(=O)C1CCN(C(=O)c2cccc(S(=O)(=O)N(CC)c3ccccc3)c2)CC1` gave an inhibition of 14.3%. `CCOCCOCCC(C(=O)O)P(=O)(c1ccccc1)c1ccccc1` (stereo not drawn) showed an inhibition of 20.6%. `COc1ccc(-c2cc3ncccc3cn2)cc1` showed an inhibition of 9.46%. In the case of `CCCOc1ccc(/C(O)=C2/C(=O)C(=O)N(CCN(C)C)C2c2ccc(OC)c(OC)c2)cc1` (stereo not drawn), the inhibition is reported as 3.19%. With `CCN1/C(=C\c2ccc3ccccc3[n+]2CC)Sc2cc(C)ccc21` the inhibition was 51.5% (active). Work on `COc1ccc(C(=O)O)cc1S(=O)(=O)NCc1cccnc1` yielded an inhibition of -0.937%. For `Cc1cccc(C)c1N1C(=O)CN(Cc2ccccc2)C1=S`, the inhibition was 54.6% (active). With `COc1ccc(C(=O)COC(=O)CN2C(=O)C3CC=CCC3C2=O)c(OC)c1` (stereo not drawn) the inhibition was 12.1%. In the case of `CC(C)NC(=O)NNc1c(Cl)cncc1Cl`, the inhibition is reported as 2.69%. With `CC(C)=CCC/C(C)=C/C(=O)O` the inhibition was 8.44%. Work on `CCOc1ccc(CC(=O)NCCS(=O)(=O)N2CCN(c3ccccc3)CC2)cc1` yielded an inhibition of -7.53%. Work on `CCC(=O)Nc1ccc(C(=O)CSc2nnc(CNc3ccc(Cl)cc3)o2)cc1OC` yielded an inhibition of -7.17%. For `O=C(N[C@@H]1C/C=C\C[C@@H](CC(=O)N(CCO)Cc2ccccc2)C(=O)N[C@H](Cc2ccccc2)COC1=O)OCC1c2ccccc2-c2ccccc21`, the inhibition was 22.7%. In the case of `O=C(/C=C/c1cccc(C(F)(F)F)c1)N1CCN(c2ccccn2)CC1`, the inhibition is reported as 37.6%. In the case of `Cc1ccc2nc(Nc3ccccc3)cc(C)c2c1`, the inhibition is reported as 57.6% (active). `COc1ccc(C)cc1NC(=O)CSc1nnc(CC(=O)Nc2ccccc2F)n1C` showed an inhibition of 3.22%. Work on `COc1ccc(C2CC(c3ccc(C)cc3)Nc3ncnn32)cc1` (stereo not drawn) yielded an inhibition of 27.1%. For `O=C(NC(Nc1nc2ccc([N+](=O)[O-])cc2s1)(C(F)(F)F)C(F)(F)F)c1ccccc1`, the inhibition was 80.5% (active). Compound `Cc1cccc(NC(=O)Nc2cccc(Oc3c(F)c(F)c(F)c(F)c3F)c2)c1` has an inhibition of 17%. In the case of `FC(F)(F)c1cccc(Nc2ncnc3ccccc23)c1`, the inhibition is reported as 94% (active). `C/C(=N\NC(=O)c1ccc(NS(=O)(=O)c2cccs2)cc1)c1ccc2ccccc2c1` gave an inhibition of 10.6%. With `COc1cc(/C=N/NC(=O)CNC(=O)c2ccncc2)ccc1OC(C)=O` the inhibition was -0.262%. `NS(=O)(=O)c1ccc(CCNC(=O)CNC(=O)Cc2ccccc2)cc1` showed an inhibition of 7.58%. With `Cc1ccc(OC(=O)c2c(C)nn(-c3ccccc3)c2C)cc1` the inhibition was 23%. For `O=c1oc2ccccc2c(NC2CCCCC2)c1NS(=O)(=O)c1ccc(Cl)cc1`, the inhibition was 25.2%. Work on `Oc1ccc(/C=N/Nc2ccc(C(F)(F)F)cn2)cc1O` yielded an inhibition of 16.3%. For `CC(C)(C)OC(=O)NCCCC1=CC2=CC(=O)C(C)(OC(=O)c3ccco3)C(=O)C2=CO1` (stereo not drawn), the inhibition was 13.3%. With `CN(C)C(=O)c1cc(Br)ccc1Cl` the inhibition was -8.05%. `COC(=O)c1cc2occc2n1Cc1nc(-c2ccccc2C)oc1C` gave an inhibition of 4.08%. With `COc1ccc(-n2c(SCC(=O)Nc3ccc4c(c3)OCO4)nnc2C(C)N2CCCCC2)cc1` (stereo not drawn) the inhibition was 0.001%. With `Cc1ccc(S(=O)(=O)NC(=O)N2CCCN(Cc3ccc(F)cc3)CC2)cc1` the inhibition was -9.12%. With `N#Cc1ccc(C(c2ccc(C#N)cc2)n2cncn2)cc1` the inhibition was 9.59%. With `C[C@H]1CC[C@]2(O[C@@H](CCO)C[C@@H](O)[C@@H]2O)O1` the inhibition was 23.4%. `COc1ccc(C(=O)CCC(=O)Nc2ccc(Cl)cc2)cc1` showed an inhibition of 12.1%. In the case of `CC(=O)O[C@H]1CC[C@@]2(C)[C@@H](CC[C@@H]3[C@@H]2CC[C@]2(C)[C@@H](C(C)(C)O)C[C@@H]32)C1`, the inhibition is reported as 28.2%. `Cc1nc2cc(S(=O)(=O)C(F)(F)F)ccc2s1` gave an inhibition of -1.26%. `CC(OC(=O)c1ccc([N+](=O)[O-])cc1)C(=O)NCC1CCCCC1` (stereo not drawn) showed an inhibition of 3.5%. `CC(C)(C)NC(=O)CSc1nnc(NC(=O)CCc2ccccc2)s1` gave an inhibition of 8.92%. `CSc1ccccc1-c1nnc(-c2ccc(Cl)cc2)o1` showed an inhibition of 21.3%. For `N#C/C(=C\c1ccc(O)c(O)c1)C(=O)NCc1ccccc1`, the inhibition was 12.3%. Compound `COC(=O)c1sccc1NC(=O)COc1ccc(Cl)cc1` has an inhibition of 6.02%. In the case of `O=c1ccc2c(-c3ccccc3S(=O)(=O)O)c3ccc(O)c(O)c3oc-2c1O`, the inhibition is reported as 56% (active). In the case of `Oc1ccc(Br)cc1/C=N/Nc1ccccn1`, the inhibition is reported as 68% (active).
